hgDAF-12 ag: agonists of H. glycines DAF-12 nuclear receptor; 370,000 tested, 1.8% active; activation, % at 6.8 µM; HEK293 GAL4-hgDAF12 UAS-luciferase reporter, agonist luminescence; normalized to butyrate control;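 active means activation above a cutoff set at the mean of all screened compounds plus 3 SD, cut at about 10% in these data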;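 further: 0% = DMSO wells and 100% = sodium butyrate wells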
Rev-erbA mod: Rev-erb alpha (human) modulation; P20393; Rev-erbα–FITC-DNA binding, fluorescence polarization, 90 min; activity, % at 10 µM; 370,000 tested, 0.79% active;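 active means activity above about 14%, limit read from the data; passing the limit was not always enough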;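 further: 0% = DMSO wells with 35 nM protein and 100% = DMSO wells with 750 nM protein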
ssDAF12 agonist: activates DAF-12 receptor from parasite S. stercoralis; HEK293 ssDAF-12/GRIP1 lit1-tk-luc reporter, luminescence; % of 3 µM dafachronic acid response; activation, % at 6.8 µM; 370,000 tested, 1% active; AID 652126;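 active means activation above the mean over all tested compounds plus 3 SD, cut at about 0.9% in these data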;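 further: 0% = DMSO-only wells and 100% = 3 µM delta7-dafachronic acid wells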
DAX1 inh-1: NR0B1 (DAX1) inhibition; 340,000 tested, 0.99% active; HEK293 Gal4-DAX1 luciferase reporter, luminescence; inhibition, % at 6.75 µM; P51843;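 active means inhibition above the mean over all tested compounds plus 3 SD, cut at about 4.2% in these data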;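 further: 0% = DAX1-transfected cells with DMSO and 100% = empty-vector control cells with DMSO; inhibition shows as a rise in luminescence from relieved DAX1 repression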
Target sequence (P51843 207-470 limits assumed): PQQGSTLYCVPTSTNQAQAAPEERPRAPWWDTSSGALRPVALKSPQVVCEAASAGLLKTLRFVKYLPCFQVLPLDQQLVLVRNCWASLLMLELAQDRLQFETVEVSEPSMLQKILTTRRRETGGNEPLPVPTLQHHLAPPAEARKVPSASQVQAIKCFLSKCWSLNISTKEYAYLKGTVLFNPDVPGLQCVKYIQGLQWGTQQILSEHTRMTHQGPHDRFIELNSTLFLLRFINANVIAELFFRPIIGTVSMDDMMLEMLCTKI
hcDAF12 agonist: H. contortus DAF-12 activation, primary screen; HEK293 hcDAF-12 lit1-tk-luc reporter, luminescence; 0% DMSO, 100% Δ7-dafachronic acid; activation, % at 6.8 µM; 370,000 tested, 1.4% active;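 active means activation above the mean of all tested compounds plus 3 SD, cut at about 5.5% in these data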;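 further: 100% = response to 3 µM Δ7-dafachronic acid high control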
DAX1 inh-2: blocks DAX1 repression of SF-1 activated StAR promoter; 370,000 tested, 1.1% active; inhibition, % at 6.8 µM; HEK293T StAR-luciferase reporter, SF-1/DAX-1 repression relief; AID 652010;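 active means inhibition above the mean over all tested compounds plus 3 SD, cut at about 3.6% in these data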;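 further: 0% = DAX-1 cells with DMSO and 100% = cells lacking DAX-1 with DMSO; higher inhibition means more luminescence from relief of DAX-1 repression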
* = called active by the depositor; . = no result shown. The list is not random: actives were taken first. Their share in the collection is about 4.8%.

SMILES	hgDAF-12 ag	Rev-erbA mod	ssDAF12 agonist	DAX1 inh-1	hcDAF12 agonist	DAX1 inh-2
O=P(c1ccccc1)(c1ccccc1)c1cnc2ccccn12	-1	2	-1	.	-2	.
CC(C)(C)OC(=O)NCc1cc(F)ccc1/C=C/S(=O)(=O)NCc1ccc(F)cc1	-2	-8	-2	.	-2	-2
Cc1cc(C(=O)Nc2nc3ccc(Cl)cc3s2)nn1C	11*	0	0	.	4	1
COC(=O)c1[nH]c2ccc(C)cc2c1NS(=O)(=O)c1ccc(F)c(C)c1	-4	2	-1	-1	-3	-1
COc1ccccc1OCc1nc2ccccc2n1C	7	-5	0	1	1	1
Cc1ccc2c(Cl)c(C(=O)Nc3cc(C)on3)sc2c1	5	13	0	5.2*	1	1
Cc1ccc(Cl)cc1NC(=O)OCCN(C)C(=O)Nc1cc(Cl)ccc1C	-2	4	-1	.	-3	-1
COc1ccc(OC)c(/C=N/NC(=O)c2cnccn2)c1	1	0	-1	4.4*	1	0
CC(=O)c1cccc(NC(=O)NC2CCCCCCC2)c1	0	-5	-1	1	3	0
CN(C)/C=N/S(=O)(=O)c1ccc(Cl)cc1	-2	-1	-1	4.4*	-1	0
O=C(NC1CCS(=O)(=O)C1)/C(=C/c1ccc(Cl)cc1)NC(=O)c1ccccc1 (stereo unspecified)	1	8	-1	4.8*	1	-1
CC(C)C1NC(=S)N(C2CCCCC2)C1=O (stereo unspecified)	2	6	1.2*	0	-1	0
Cc1ccc(NC(=O)/C=C/c2ccco2)nc1	8	-7	1.6*	1	6.5*	6.5*
Cc1cc(C)nc(SCc2cn3ccccc3n2)n1	-2	1	-1	0	-1	0
Cn1cc(CCOCc2ccccn2)c2ccccc21	5	-1	1	.	1	3.6*
C/C(=N\NC(=O)c1cccc([N+](=O)[O-])c1)c1cccs1	6	6	-1	4.9*	1	1
Cc1ccc(C(=O)CCC(=O)Nc2ccccc2F)cc1	3	-4	1.0*	3	1	0
CCC(C)(C)C(=O)N1CCC(C(=O)NC2CCCc3ccccc32)CC1 (stereo unspecified)	1	0	-1	.	-3	0
O=C(Cn1nc(-c2ccccc2)ccc1=O)NCCCN1CCOCC1	1	2	0	0	-2	-1
COC(=O)C[C@@H]1C[C@@H]2c3cc(NS(=O)(=O)c4ccccc4)ccc3O[C@@H]2[C@@H](CO)O1	13*	6	-2	1	0	1
COc1ccc(S(=O)(=O)N2CCCC2C(=O)Nc2nc3c(s2)CCCC3)cc1 (stereo unspecified)	0	-1	-1	-1	-2	-1
Cc1ccc([N+](=O)[O-])cc1S(=O)(=O)N1CCN(C)CC1	0	0	-1	6.3*	0	0
O=c1c2sc3nc(N4CCOCC4)c4c(c3c2ncn1-c1ccccc1)CCCC4	-1	3	-2	-1	-3	-3
Cc1ccc2cc(F)c(F)c(F)c2n1	7	0	1.5*	.	2	1
C=C(C)Cn1c(SCC(=O)N/N=C/c2c(O)ccc3ccccc23)nc2ccccc2c1=O	0	-1	1	1	6.0*	0
SMILES	hgDAF-12 ag	Rev-erbA mod	ssDAF12 agonist	DAX1 inh-1	hcDAF12 agonist	DAX1 inh-2
O=C(CSc1n[nH]c(-c2ccncc2)n1)NC1CCS(=O)(=O)C1 (stereo unspecified)	-1	8	-1	1	-1	0
Nc1c(Cl)ncnc1N/N=C/c1cccc(O)c1	-1	3	-2	2	-1	0
CCOc1ccc(NC(=S)NCc2ccc3c(c2)OCO3)cc1	0	-1	0	5.5*	0	0
COC(=O)c1cc2c(c3c4cc(F)ccc4n(S(=O)(=O)c4ccc(C)cc4)c13)C(=O)N(Cc1ccccc1)C2	-3	2	-1	.	-1	0
CC1CC(C)CN(C(=O)c2cn(C)c3ccc(S(=O)(=O)N(C)C)cc3c2=O)C1 (stereo unspecified)	-1	9	0	4.5*	0	-1
Nc1nc(-c2ccc3c(c2)OCCO3)cs1	6	2	-1	2	4	2
O=C(Nc1ccc(F)cc1)OCc1cn(Cc2ccc(F)cc2F)nn1	3	-3	-1	.	-2	-1
O=C(OCc1cn(Cc2cccc(F)c2)nn1)N1CCOCC1	0	-2	-1	.	3	2
CC(=O)Nc1ccc(NC(=O)c2cc(S(=O)(=O)N3CCCCC3)ccc2N2CCOCC2)cc1	-1	-5	-1	-1	-1	2
CC1CCN(c2ccc(C(=O)O)cc2NS(=O)(=O)c2ccc(C(C)(C)C)cc2)CC1	-4	-2	0	.	-2	-1
CCCC1CCC(=NNS(=O)(=O)c2ccc(C)c([N+](=O)[O-])c2)CC1 (stereo unspecified)	2	3	-1	0	-1	0
Clc1ccc(Nc2nnc(-c3ccc4c(c3)OCO4)o2)cc1	9	1	-1	.	3	3.9*
CC(C)c1ccc(NC(=O)C(c2ccccc2)N2CCOCC2)cc1 (stereo unspecified)	4	3	-1	1	1	0
CN(C(=O)CCNC(=O)Cn1cnc2ccccc2c1=O)c1ccc(F)cc1	3	1	-1	4.8*	-2	0
COc1cccc(-c2ccc3c(N)c(C(=O)NC4CC4)sc3n2)c1	11*	1	-1	4.7*	1	1
O=[N+]([O-])c1ccccc1/C=C/C=N/N1CCCCC1	11*	.	0	7.3*	5	3
N#Cc1nc(-c2ccc(Cl)cc2)oc1NCC1CCCO1 (stereo unspecified)	3	-3	-2	0	4	0
CC(=O)Oc1ccc([C@@H]2COc3c(ccc4c3C=CC(C)(C)O4)C2)c(OC(C)=O)c1	5	0	-1	4.4*	2	1
Cc1nc(Nc2ccccc2)sc1C	1	4	-1	7.2*	2	0
C=CCN1[C@@H](C)COc2cc(N3CCCC3)ccc2S1(=O)=O	-2	-2	-2	.	-3	0
C/C(=N/NC(=O)c1ccc2c(c1)OCO2)c1ccc(Br)s1	3	-10	0.9*	1	0	0
Cc1cc(NC(=O)c2ccc(-c3ccccc3[N+](=O)[O-])o2)no1	4	-4	-1	0	-1	1
CN1CCCN(C(=O)C2CCCN(C(=O)c3ccc4c(c3)NC(=O)CS4)C2)CC1 (stereo unspecified)	-1	-4	-1	.	1	0
O=C(O)c1cc2c(ccc3ccccc32)oc1=O	3	6	-1	-1	0	0
